“And” between values parts separate entries of the source, which are not always exact repeats. Identical values can stand only once. Values without a mark were called inactive. Results filed as inconclusive are left out. Entries that show only a call come without a potency. The source made the active and inactive calls. Unless noted, calls follow the shape of the dose curve; as a rule, active = well fitted curve in the direction sought with a large enough effect in the repeat runs; inconclusive = weak or mixed curves; inactive = no such curve, though single readings can be large; an effect the other way counts as inactive or inconclusive.
Columns and labels:
[1] = qHTS assay to identify small molecule antagonists of the sonic hedgehog signaling (Shh) pathway (AID 1259369; calls by dose curve; also: nearly all actives have a fitted effect of over 45% in size; also: potency is read from the fitted curve at half-maximal effect)
Method in brief: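 Stable Gli1-Luc reporter NIH/3T3 clone; quantitative HTS in stimulated mode with conditioned medium. Luminescence measured after 24hr compound treatment at 37 C.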

[2] = qHTS assay to identify small molecule agonists of the androgen receptor (AR) signaling pathway in the presence of an antagonist - cell viability counter screen (AID 1259379); also: nearly all actives have a fitted effect of over 25% in size; also: potency is read from the fitted curve at half-maximal effect
Method in brief: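 Nilutamide-containing (3.0uM final) MDA-kb2 cultures, 3,000 cells/well, were treated with compounds across 15 concentrations. After 16 hr at 37C with no CO2, cell viability was determined by CellTiter-Fluor fluorescence in the luciferase assay wells.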

[3] = qHTS assay to identify small molecule agonists of the estrogen receptor beta (ER-beta) signaling pathway - cell viability counter screen (AID 1259380); also: nearly all actives have a fitted effect of over 30% in size; also: potency is read from the fitted curve at half-maximal effect
Method in brief: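 Steps: plate ER-beta-UAS-bla HEK293T cells, rest 6 hr; add compounds in DMSO; incubate 16 hr at 37C, 5% CO2; add FRET substrate 2 hr; add CellTiter-Glo, wait 30 min at room temperature; read luminescence.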

[4] = qHTS assay to identify small molecule antagonists of the estrogen receptor beta (ER-beta) signaling pathway - cell viability counter screen (AID 1259382); also: nearly all actives have a fitted effect of over 55% in size; also: potency is read from the fitted curve at half-maximal effect
Method in brief: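 Viability is scored by CellTiter-Glo luminescence (30 min, room temperature) in ER-beta-UAS-bla HEK293T wells already read for reporter fluorescence. Compound exposure lasts 16 hr at 37C alongside 1nM 17-beta-estradiol in charcoal-stripped serum medium.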

[5] = target: Estrogen receptor (Homo sapiens) (UniProt P03372); experiment: qHTS assay to identify small molecule agonists of the estrogen receptor alpha (ER-alpha) signaling pathway in the presence of an antagonist (AID 1259383; calls by dose curve; also: top concentration of the series differs between compounds; nearly all actives have a fitted effect of over 15% in size)
Method in brief: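 Readout was ERE-driven luciferase luminescence in VM7Luc4E2 cells, which express full-length ER-alpha endogenously. Compounds were tested at 15 concentrations for 22hr alongside 10.0nM ICI-182,780 (final concentration).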

[6] = qHTS assay to identify small molecule agonists of the estrogen receptor alpha (ER-alpha) signaling pathway in the presence of an antagonist - cell viability counter screen (AID 1259386);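 also: cells exposed to compounds for 22 h at 37 °C before the viability read; nearly all actives have a fitted effect of over 30% in size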; also: potency is read from the fitted curve at half-maximal effect
Method in brief: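 In this counter screen, compound effects on VM7Luc4E2 viability were tested in the presence of the antagonist ICI-182,780 at 10.0nM final. Compounds were dosed at 15 concentrations, exposure lasted 22hr, and the CellTiter-Fluor signal was read.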

[7] = target: Progesterone receptor (Homo sapiens) (UniProt P06401); experiment: qHTS assay to identify small molecule agonists of the progesterone receptor (PR) signaling pathway (AID 1346784; calls by dose curve; also: nearly all actives have a fitted effect of over 30% in size)
Method in brief: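 Fluorescence from LiveBLAzer B/G FRET substrate cleavage (2 hr, RT) reported PR activation in PR-UAS-bla HEK 293T cells treated 16 hr at 37C/5% CO2 with compounds; medium contained 2% charcoal-stripped FBS.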

[8] = target: Progesterone receptor (Homo sapiens) (UniProt P06401); experiment: qHTS assay to identify small molecule antagonists of the progesterone receptor (PR) signaling pathway (AID 1346795; active = well fitted inhibition curve with a large enough effect in the signal ratio in the repeat runs, not every such curve was filed as active; the % refers to the signal ratio; also: potency is read from the fitted curve at half-maximal effect)
Method in brief: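 Fluorescence intensity measured 2 hr after adding beta-lactamase FRET substrate to PR-UAS-bla HEK293T cells that had been co-treated 16 hr with compound and 1 nM R5020 (final concentration) in 2% charcoal-stripped FBS.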

[9] = qHTS assay to identify small molecule antagonists of the progesterone receptor (PR) signaling pathway - cell viability counter screen (AID 1346798); also: series mostly up to about 92 µM; nearly all actives have a fitted effect of over 50% in size
Method in brief: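 CellTiter-Glo luminescence; PR-UAS-bla HEK293T, 3,000 cells/well; compound + R5020, 16 hr, 37C/5% CO2; 30 min RT before read.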

[10] = qHTS assay to identify small molecule agonists of the progesterone receptor (PR) signaling pathway - cell viability counter screen (AID 1346799; calls by dose curve; also: nearly all actives have a fitted effect of over 45% in size; also: potency is read from the fitted curve at half-maximal effect)
Method in brief: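 In parallel with the beta-lactamase readout, cytotoxicity toward PR-UAS-bla HEK293T cells was measured by CellTiter-Glo luminescence following 16 hr compound incubation in 2% charcoal-stripped FBS medium.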

[11] = qHTS assay to identify small molecule agonists of the TGF-beta/Smad signaling pathway - cell viability counter screen (AID 1346829); also: top concentration of the series differs between compounds; nearly all actives have a fitted effect of over 45% in size
Method in brief: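 Compound-treated SBE-bla HEK 293T cells (5 hr, 37 C) were assessed for viability with CellTiter-Glo in parallel with the reporter read.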

[12] = qHTS assay to identify small molecule agonists of the TGF-beta/Smad signaling pathway (AID 1346859; active = well fitted activation curve with a large enough effect in the signal ratio in the repeat runs, not every such curve was filed as active; the % refers to the signal ratio; also: series mostly up to about 77 µM)
Method in brief: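 After overnight seeding, SBE-bla HEK 293T cells are dosed with compounds in DMSO and kept 5 hr at 37 C, 5% CO2. LiveBLAzer-type FRET substrate is then applied for 2 hr at room temperature.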

[13] = target: Thyrotropin-releasing hormone receptor (Homo sapiens) (UniProt P34981); experiment: qHTS assay to identify small molecule antagonists of the thyrotropin-releasing hormone receptor (TRHR) signaling pathway (AID 1346877; active = well fitted inhibition curve with a large enough effect in the repeat runs, not every such curve was filed as active; also: series mostly up to about 51 µM)
Method in brief: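 Kinetic fluorescence (3 min, 1 s resolution) following stimulation with TRH at 1 nM final; HEK293 cells bearing human TRHR; 5 min compound preincubation at RT; concentration-response over 15 points, triplicates.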

[14] = target: Thyrotropin-releasing hormone receptor (Homo sapiens) (UniProt P34981); experiment: qHTS assay to identify small molecule agonists of the thyrotropin-releasing hormone receptor (TRHR) signaling pathway (AID 1346891; calls by dose curve;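 also: HEK293 cells expressing TRHR with calcium dye readout; series mostly up to about 58 µM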)
Method in brief: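 Compounds were tested as agonists at 15 concentrations, in triplicate, on TRHR-Hek293 cells; calcium-sensitive dye fluorescence was recorded for 3 min following addition.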

[15] = Human pregnane X receptor (PXR) small molecule agonists, qHTS cell viability counter screen (AID 1346977); also: nearly all actives have a fitted effect of over 50% in size; also: potency is read from the fitted curve at half-maximal effect
Method in brief: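 Viability counter screen: CellTiter-Fluor signal in PXR-Luc HepG2 cells, 24hr compound exposure, 37C, 5% CO2.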

[16] = target: Thyrotropin receptor (Homo sapiens) (UniProt P16473); experiment: qHTS assay to identify small molecule antagonists of the thyroid stimulating hormone receptor (TSHR) signaling pathway (AID 1259385; calls by dose curve; also: nearly all actives have a fitted effect of over 20% in size; also: potency is read from the fitted curve at half-maximal effect)
Method in brief: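 Antagonist mode: compound-treated TSHR-expressing HEK293 cells were stimulated with 1.5 ng/mL TSH (final) in presence of Ro20-1724 for 30 min at RT. HTRF cAMP detection after 1 h; each compound tested at 15 concentrations, triplicate.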

[17] = qHTS assay to identify small molecule antagonists of the TGF-beta/Smad signaling pathway - cell viability counter screen (AID 1346824); also: nearly all actives have a fitted effect of over 50% in size
Method in brief: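 Cytotoxicity counter-screen run in the same wells as the beta-lactamase Smad reporter read: CellTiter-Glo luminescence after 30 min at room temperature. HEK 293T SBE-bla cells had 5 hr compound exposure at 37 C with TGF-beta1 (0.25 ng/mL stock).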

[18] = qHTS assay to identify small molecule agonists or antagonists of the thyroid stimulating hormone receptor (TSHR) signaling pathway - wild type cell line counter screen (AID 1259384; calls by dose curve)
Method in brief: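 Counter screen in untransfected Hek293: compounds (15-point titration, triplicate) plus phosphodiesterase inhibitor Ro20-1724 added after 18 h plating; 30 min RT. Intracellular cAMP via competitive d2/cryptate immunoassay, 1 h incubation.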

Chain of Thyrotropin-releasing hormone receptor (Homo sapiens) (P34981 whole entry, looked up): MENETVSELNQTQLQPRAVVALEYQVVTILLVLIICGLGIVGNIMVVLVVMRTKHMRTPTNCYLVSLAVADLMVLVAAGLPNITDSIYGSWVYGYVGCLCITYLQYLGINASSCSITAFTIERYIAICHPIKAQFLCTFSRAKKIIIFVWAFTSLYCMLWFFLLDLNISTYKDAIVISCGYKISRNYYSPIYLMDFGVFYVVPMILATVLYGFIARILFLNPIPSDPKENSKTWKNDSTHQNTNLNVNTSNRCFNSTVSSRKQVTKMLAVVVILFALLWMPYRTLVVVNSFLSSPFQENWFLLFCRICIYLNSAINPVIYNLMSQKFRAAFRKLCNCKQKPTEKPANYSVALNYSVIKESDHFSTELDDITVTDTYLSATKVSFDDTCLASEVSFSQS
Chain of Estrogen receptor (Homo sapiens) (P03372 whole entry, looked up): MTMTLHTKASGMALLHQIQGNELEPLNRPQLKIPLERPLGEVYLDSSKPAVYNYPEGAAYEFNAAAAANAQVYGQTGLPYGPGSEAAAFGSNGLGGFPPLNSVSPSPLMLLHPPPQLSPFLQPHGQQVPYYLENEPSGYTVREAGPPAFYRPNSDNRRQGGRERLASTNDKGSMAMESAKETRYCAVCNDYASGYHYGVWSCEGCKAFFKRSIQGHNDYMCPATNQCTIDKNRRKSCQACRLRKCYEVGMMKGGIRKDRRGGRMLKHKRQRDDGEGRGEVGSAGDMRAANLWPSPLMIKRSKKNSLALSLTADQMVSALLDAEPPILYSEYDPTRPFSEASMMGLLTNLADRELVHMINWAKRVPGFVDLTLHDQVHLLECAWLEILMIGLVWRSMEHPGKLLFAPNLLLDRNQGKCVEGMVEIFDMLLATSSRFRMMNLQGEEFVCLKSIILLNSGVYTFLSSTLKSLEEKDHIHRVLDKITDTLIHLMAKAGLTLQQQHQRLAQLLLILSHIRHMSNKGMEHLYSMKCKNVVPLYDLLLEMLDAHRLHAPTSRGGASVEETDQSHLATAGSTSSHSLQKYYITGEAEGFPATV
Chain of Progesterone receptor (Homo sapiens) (P06401 whole entry, looked up): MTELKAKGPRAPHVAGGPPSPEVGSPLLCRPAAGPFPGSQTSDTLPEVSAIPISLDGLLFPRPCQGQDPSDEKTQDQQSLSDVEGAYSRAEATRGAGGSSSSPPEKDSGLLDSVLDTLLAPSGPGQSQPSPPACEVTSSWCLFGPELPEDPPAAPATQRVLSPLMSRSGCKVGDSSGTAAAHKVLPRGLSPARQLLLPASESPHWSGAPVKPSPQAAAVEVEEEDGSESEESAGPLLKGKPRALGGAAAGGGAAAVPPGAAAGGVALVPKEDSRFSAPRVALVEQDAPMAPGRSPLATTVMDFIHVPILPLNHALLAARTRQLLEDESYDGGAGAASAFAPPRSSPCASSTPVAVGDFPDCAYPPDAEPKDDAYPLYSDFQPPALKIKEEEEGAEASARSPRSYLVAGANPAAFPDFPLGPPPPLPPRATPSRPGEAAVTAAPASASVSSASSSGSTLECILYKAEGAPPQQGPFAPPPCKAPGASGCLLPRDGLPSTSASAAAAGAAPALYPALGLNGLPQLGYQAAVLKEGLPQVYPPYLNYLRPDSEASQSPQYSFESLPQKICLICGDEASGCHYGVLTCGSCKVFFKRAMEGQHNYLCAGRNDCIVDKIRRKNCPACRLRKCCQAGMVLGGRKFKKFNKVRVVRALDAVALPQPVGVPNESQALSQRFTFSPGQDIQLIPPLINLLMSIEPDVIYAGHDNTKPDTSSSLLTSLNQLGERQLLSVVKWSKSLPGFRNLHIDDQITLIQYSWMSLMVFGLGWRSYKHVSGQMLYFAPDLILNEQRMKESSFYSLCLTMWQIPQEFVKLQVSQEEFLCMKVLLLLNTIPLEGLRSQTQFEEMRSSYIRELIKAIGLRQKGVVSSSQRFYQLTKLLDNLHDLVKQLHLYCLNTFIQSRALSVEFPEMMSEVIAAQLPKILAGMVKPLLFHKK
Chain of Thyrotropin receptor (Homo sapiens) (P16473 whole entry, looked up): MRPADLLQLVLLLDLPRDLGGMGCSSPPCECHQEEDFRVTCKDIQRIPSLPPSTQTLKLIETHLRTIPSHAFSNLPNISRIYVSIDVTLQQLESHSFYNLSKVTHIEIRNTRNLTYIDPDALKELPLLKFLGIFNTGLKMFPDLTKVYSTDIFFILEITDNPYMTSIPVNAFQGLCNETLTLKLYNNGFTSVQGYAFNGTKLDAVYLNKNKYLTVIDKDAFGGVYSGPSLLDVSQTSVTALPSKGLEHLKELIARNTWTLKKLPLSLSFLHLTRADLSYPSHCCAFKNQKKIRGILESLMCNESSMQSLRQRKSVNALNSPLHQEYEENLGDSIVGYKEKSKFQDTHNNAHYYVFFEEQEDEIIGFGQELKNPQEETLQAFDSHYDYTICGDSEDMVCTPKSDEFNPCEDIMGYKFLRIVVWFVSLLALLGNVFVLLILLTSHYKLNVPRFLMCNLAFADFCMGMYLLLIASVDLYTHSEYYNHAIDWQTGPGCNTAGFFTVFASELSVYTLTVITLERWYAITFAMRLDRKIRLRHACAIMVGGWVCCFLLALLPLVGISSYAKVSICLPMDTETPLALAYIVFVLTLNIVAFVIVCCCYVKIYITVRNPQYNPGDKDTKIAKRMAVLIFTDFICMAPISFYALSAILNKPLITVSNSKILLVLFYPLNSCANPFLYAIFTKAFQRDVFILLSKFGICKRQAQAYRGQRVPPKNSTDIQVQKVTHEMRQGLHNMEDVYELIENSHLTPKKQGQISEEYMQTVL

Compound | Potency [1] | Potency [2] | Potency [3] | Potency [4] | Potency [5] | Potency [6] | Potency [7] | Potency [8] | Potency [9] | Potency [10] | outcome [11] | outcome [12] | outcome [13] | outcome [14] | Potency [15] | Potency [16] | Potency [17] | outcome [18]
N=C(N)c1ccc2cc(OC(=O)c3ccc(N=C(N)N)cc3)ccc2c1 | inactive | inactive | inactive | inactive | inactive | inactive | inactive | inactive | inactive | inactive | inactive | inactive | inactive | inactive | inactive |  |  | 
OC[C@]1(O)OC[C@@H](O)[C@H](O)[C@@H]1O | inactive | inactive | inactive | inactive |  | inactive | inactive | inactive | inactive | inactive | inactive | inactive | inactive | inactive | inactive | inactive | inactive | 
CCN(CC)CCOCCOC(=O)C1(c2ccccc2)CCCC1 | inactive | inactive | inactive | inactive | inactive |  | inactive | inactive |  | inactive | inactive |  |  |  | 26.6 µM (active) | inactive | inactive | inactive
CN(C)CCCN1c2ccccc2CCc2ccc(Cl)cc21 | 15.4 µM (active) and 11.9 µM (active) | 48.6 µM (active) and 33.5 µM (active) | 24.3 µM (active) and 21.1 µM (active) | 24.3 µM (active) and 18.8 µM (active) |  | 68.6 µM (active) | inactive | 26.6 µM (active) |  | 30.6 µM (active) and 23.7 µM (active) | inactive | inactive | inactive | inactive | 30.6 µM (active) and 29.8 µM (active) | 68.6 µM (active) and 29.8 µM (active) | inactive | inactive
CCOC(=O)CC(C)=O | inactive | inactive | inactive | inactive |  | inactive | inactive | inactive | inactive | inactive | inactive |  |  |  | inactive | inactive |  | inactive
CCCCCSCCCCC | inactive | inactive | inactive | inactive | inactive | inactive | inactive | inactive | inactive | inactive | inactive |  |  |  | inactive | inactive | inactive | 
Cc1cc(O)cc2c1O[C@](C)(CCC[C@H](C)CCC[C@H](C)CCCC(C)C)CC2 | inactive | inactive | inactive | inactive | inactive | inactive | inactive | inactive | inactive | inactive | inactive | inactive | inactive | inactive | inactive | inactive | inactive | 
NC(=O)c1ccc([N+](=O)[O-])cc1 | inactive | inactive | inactive | inactive |  | inactive | inactive |  | inactive | inactive | inactive | inactive |  |  | inactive | inactive | inactive | inactive
